In all, about 340,000 compounds went through this assay and about 2,100 (0.62%) were called active.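 How the source made its calls: active means first-screen hits whose inhibition reached a set limit at any dose in the follow-up dose series; inconclusive means inhibition above the set first-screen limit but never retested; inactive means the rest.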 These entries were drawn from the full list. Measured potencies and affinities stand elsewhere.

The target of the test is Rac GTPase-activating protein 1 (Homo sapiens) (UniProt Q9H0H5). The test is described as follows: MgcRacGAP GTPase-activating activity inhibitors, confirmation, biochemical, ADP Hunter fluorescence, primary and confirmatory (AID 624330).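 Further: fluorescence reports GDP produced by GAP-driven GTP hydrolysis.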 The conditions noted are these: MgcRacGAP-stimulated Rac1 GTP hydrolysis, at 30 µM, active compounds read high, GST-tagged Rac1 F28L mutant substrate.
Rac GTPase-activating protein 1 (Homo sapiens), sequence (Q9H0H5 whole entry, looked up): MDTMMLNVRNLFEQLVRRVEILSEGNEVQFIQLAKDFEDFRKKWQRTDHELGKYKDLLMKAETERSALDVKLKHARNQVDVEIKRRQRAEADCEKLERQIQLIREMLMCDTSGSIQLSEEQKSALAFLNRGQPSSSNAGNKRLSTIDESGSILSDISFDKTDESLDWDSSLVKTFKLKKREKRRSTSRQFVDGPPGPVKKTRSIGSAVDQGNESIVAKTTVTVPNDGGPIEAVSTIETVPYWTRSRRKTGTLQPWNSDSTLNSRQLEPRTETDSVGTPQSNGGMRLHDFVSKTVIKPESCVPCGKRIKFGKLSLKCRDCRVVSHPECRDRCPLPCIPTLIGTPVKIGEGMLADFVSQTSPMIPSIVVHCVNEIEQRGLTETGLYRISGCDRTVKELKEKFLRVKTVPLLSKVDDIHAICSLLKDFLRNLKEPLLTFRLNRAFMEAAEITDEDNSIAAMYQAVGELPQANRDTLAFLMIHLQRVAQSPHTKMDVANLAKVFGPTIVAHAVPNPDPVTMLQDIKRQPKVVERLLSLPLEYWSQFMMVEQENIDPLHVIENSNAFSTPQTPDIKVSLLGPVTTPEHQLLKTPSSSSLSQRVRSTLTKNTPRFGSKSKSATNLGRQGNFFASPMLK
Take `CCOc1ccc(-c2csc(NC(=O)c3cccc(N4C(=O)CCC4=O)c3)n2)cc1`: the inhibition – broadly, the drop in the measured response relative to a control, in per cent – was 1.94% (inactive).
As to `COc1ccc(Cl)cc1NC(=O)NN1CCN(C)CC1`, the inhibition was 9.05% (inactive).
As for `COc1cccc(-c2c(C(=O)N/N=C(\C)c3ccco3)nnn2-c2nonc2N)c1`, the inhibition is 3.24% (inactive).
Turning to `c1cncc(-c2nnc3n2N=C(c2cccs2)CS3)c1`, the inhibition was 7.37% (inactive).
As for `C(=N\N=C\c1cccs1)/c1cccs1`, the figure is 3.75% (inactive); as for `Cc1nnc(C)n1/N=C/c1cccs1`, 17.6% (inactive).
As to `Cc1nnc(C)n1/N=C/c1cccc([N+](=O)[O-])c1`, the inhibition was 0.71% (inactive).
As for `Cc1ccc(-c2n[nH]c(=S)n2/N=C/c2cccs2)cc1`, the figure is 25.8% (inactive); as for `S=c1[nH]nc(-c2cccnc2)n1/N=C/c1ccc(Br)s1`, 8.12% (inactive).
Consider `O=[N+]([O-])c1ccc(/C=N/n2c(-c3cccnc3)n[nH]c2=S)cc1`, for which the inhibition was 14.5% (inactive).
As for `Cc1ccc(/C=N/n2c(C)nnc2C)s1`, the figure is 5.21% (inactive); as for `O=C(CCNC(=O)c1ccco1)NCc1ccc(C(=O)O)cc1`, 10.3% (inactive); as for `O=C(NCc1cccnc1)c1ccc([N+](=O)[O-])cc1`, 6.96% (inactive).
Under `CC1(C)CC(=O)C2=C(C1)NC(SCC(N)=O)=C(C#N)C21CCCCC1` stands 7.26% (inactive).
As for `CC(C)Oc1ccc(OCCn2c(S(=O)(=O)O)nc3c(N)ncnc32)cc1`, the figure is 2.7% (inactive); as for `Cc1ccccc1OCCn1c(S(=O)(=O)O)nc2c(N)ncnc21`, 9.98% (inactive).
Take `Cc1ccccc1OCCn1cnc2c(N)ncnc21`: the inhibition is -13% (inactive).
Consider `CCOc1ccc(OCCn2c(S(=O)(=O)O)nc3c(N)ncnc32)cc1`, for which the inhibition is 12.6% (inactive).
Regarding `CN1CCN(C(=O)CSc2cc(=O)n(C)c3ccccc23)CC1`, the inhibition was 6.45% (inactive).
In the case of `CCOC(=O)N1CCC(NC(=O)C(CC(C)C)NC(=O)C2CCCCC2)CC1` (stereo not drawn), the inhibition was 9.57% (inactive).
Under `Cc1ccc(S(=O)(=O)N2CCC(C(=O)NCCc3ccccn3)CC2)cc1` stands -0.14% (inactive); under `COc1cc(/C=C2\SC(c3ccccc3)=NC2=O)cc(Cl)c1O`, 27.3% (inactive); under `COc1ccc(/C=C2\SC(N)=NC2=O)cc1Cl`, 1.73% (inactive).
With `COc1cc(/C=C2\SC(N)=NC2=O)cc(Br)c1O`, the inhibition is 29.2% (inactive).
With `COc1ccc(Br)cc1/C=C/C(=O)NC(=S)Nc1ccc(Cl)c(C(=O)O)c1`, the inhibition was 6.62% (inactive).
`COc1ccc(Br)cc1C(=O)NC(=S)Nc1ccc(Cl)c(C(=O)O)c1`: the inhibition was 5.62% (inactive).
Under `COc1cc(/C=C2/SC(=S)N(Cc3ccccc3)C2=O)cc(Cl)c1O` stands 10% (inactive); under `CC1CCCCN1C(=O)c1ccc(CS(=O)(=O)Cc2ccccc2)cc1` (stereo not drawn), 8.5% (inactive); under `CCN1CCN(C(=O)c2[nH]c3ccc(OC)cc3c2C)CC1`, 6.11% (inactive).
For `Cc1ccc(S(=O)(=O)NCCc2c[nH]c3ccccc23)cc1`, the inhibition is 4.49% (inactive).
As for `COc1ccc(CCNC(=O)CCn2c(=O)c3cccn3c3ccc(F)cc32)c(OC)c1OC`, the figure is 12.9% (inactive); as for `O=C1NCC(COc2cccc3ccccc23)O1` (stereo not drawn), -1.12% (inactive).
Regarding `Cn1c(O)c(N=NC(=O)CNC(=O)c2cccnc2)c2ccccc21`, the inhibition is 4.23% (inactive).
Under `CCN1C[C@@H]2[C@@H]3C(=O)N(Cc4ccccc4)C(=O)[C@@H]3[C@](C)(C1=O)N2C(=O)c1ccc(Br)cc1` stands 7.24% (inactive); under `O=C(CNC(=O)c1ccc(Br)o1)Nc1ccc(F)c(S(=O)(=O)N2CCOCC2)c1`, 5.58% (inactive); under `Clc1ccc(/C=N/N2CCCCC2)cc1`, 7.04% (inactive).
For `Clc1ccc(C=NN2CCCCCC2)cc1`, the inhibition is -2.87% (inactive).
For `CCOc1ccc(NC(=O)C(C)Oc2ccccc2C(=O)Nc2ccc(C)c(Cl)c2)cc1` (stereo not drawn), the inhibition is 5.67% (inactive).
Under `CC1(NC(=O)NCc2ccccc2)CCS(=O)(=O)C1` (stereo not drawn) stands 10.2% (inactive); under `O=C(c1cccc(Cl)c1)N1CCC(c2nc3ccccc3[nH]2)CC1`, 9.71% (inactive); under `O=C1C(c2c(O)[nH]c3ccccc23)=Nc2ccccc21`, 8.12% (inactive).
Under `O=NC1=C(c2c(O)[nH]c3ccccc23)CCCC1` stands 5.2% (inactive); under `Cc1ccc(NC(=O)COc2nc(C)cs2)cc1`, 4.7% (inactive).
Under `CC(=O)C[C@H](O)CC(=O)[C@H]1OC(=O)CC/C=C\Cc2ccccc21` stands 5.25% (inactive); under `COc1cc(CNCc2ccc(OC)c(OC)c2OC)cc(OC)c1`, 15.6% (inactive).
Consider `COc1cc(CNCc2ccc(C)cc2)cc(OC)c1OC`, for which the inhibition was 22.2% (inactive).
Under `COc1cc(CNCc2cccc3ccccc23)cc(OC)c1` stands 25.2% (inactive).
As to `COc1ccc(CNCc2ccccc2C(F)(F)F)cc1`, the inhibition is 29.7% (inactive).
For the compound `CCCCn1c(N)c(N(CC(C)C)C(=O)c2cccc(S(=O)(=O)N(C)c3ccccc3)c2)c(=O)[nH]c1=O`, the inhibition was 5.29% (inactive).
Take `CCOC(=O)CC(NC(=O)c1ccccc1)c1ccc(OC)cc1` (stereo not drawn): the inhibition is 3.97% (inactive).
Under `COCCNC(=O)c1cccc(OC2CCN(Cc3ccccc3OCCO)CC2)c1` stands 11.3% (inactive); under `O=C(NC(=S)N1CCCCCC1)c1ccccc1`, 2.51% (inactive).
Under `COc1cc2oc(-c3ccc(O)cc3)cc(=O)c2c(O)c1OC` stands 18.1% (inactive); under `COc1c(O)cc2oc(-c3ccc(O)cc3)cc(=O)c2c1O`, 10.2% (inactive).
Regarding `CS(=O)(=O)N(Cc1ccco1)CC(O)Cn1cc(C=O)c2ccccc21` (stereo not drawn), the inhibition is 8.31% (inactive).
As for `CCN(CC(=O)Nc1cc(C)c(Cl)cc1OC)CC(=O)NC1CCS(=O)(=O)C1` (stereo not drawn), the figure is 8.4% (inactive); as for `COc1ccc(Cl)cc1NC(=O)CN(C)C1CCS(=O)(=O)C1` (stereo not drawn), 6.99% (inactive); as for `COCCNC(=O)CSc1ncnc2sc(-c3ccccc3)cc12`, 6.39% (inactive).
As for `COCCn1c(=NC(=O)c2ccc(S(=O)(=O)N3CCOCC3)cc2)sc2cc(S(N)(=O)=O)ccc21`, the inhibition is 8.39% (inactive).
As for `FC(F)(F)c1cnc2c(-c3ccc(Cl)cc3Cl)noc2c1`, the inhibition was 10.7% (inactive).
Under `CO/N=C/C(C(C)=O)C(=O)Nc1ccc(Cl)cc1Cl` (stereo not drawn) stands 1.68% (inactive); under `CC(=O)c1cccc(NC(=O)Nc2c(C)nn(C)c2C)c1`, 6.89% (inactive); under `Nc1nc(-c2ccccc2)c(-c2ccccc2)s1`, 10.3% (inactive).
As for `Cc1ccc(-c2nc(N)sc2-c2ccccc2)cc1C`, the figure is 8.82% (inactive); as for `O=S(=O)(NCCCN1CCOCC1)c1ccc(Cl)s1`, 1.35% (inactive).
Under `C/C(=C\C(=O)c1ccccc1)Nc1ccc(Cl)c(Br)c1` stands 6.98% (inactive).
Regarding `C/C(=C\C(=O)c1cccnc1)Nc1ccc(C(=O)O)cc1`, the inhibition is -0.69% (inactive).
As for `CC(=O)Nc1ccc(N/C(C)=C/C(=O)c2cccnc2)cc1`, the figure is -2.43% (inactive); as for `O=C(Nc1ccccc1O)c1ccc(C(=O)c2ccccc2)o1`, 3.33% (inactive); as for `COc1ccc(N/C(C)=C/C(=O)c2ccccc2)cc1`, 10.4% (inactive).
Take `COc1ccc(NC(=O)c2ccc(C(=O)c3ccccc3)o2)cc1`: the inhibition is 1.49% (inactive).
As to `CCN(CC(=O)NCc1ccc(Cl)cc1)C(=O)Cc1ccc(OC)cc1`, the inhibition is 5.69% (inactive).
Take `Cc1cc(C(=O)Nc2ccccc2[N+](=O)[O-])cs1`: the inhibition was 0.21% (inactive).
Under `CCOc1ccc(NC(=O)CN(C)C(=O)c2ccc(N3CCCCCC3)c([N+](=O)[O-])c2)cc1OCC` stands 3.24% (inactive).
Turning to `CCN(CC)CCCNc1ncnc2ccccc12`, the inhibition is 8.44% (inactive).
In the case of `Cc1cc(NCCO)c2cc(O)ccc2n1`, the inhibition is 15% (inactive).
As for `CN(C)CCNc1ccc(-c2nn(C)c(=O)c3ccccc23)cc1[N+](=O)[O-]`, the inhibition was 3.29% (inactive).
Take `CCOC(=O)c1cnc2ccc(Cl)cc2c1NCCN(C)C`: the inhibition was 14.5% (inactive).
As for `CCOC(=O)c1ccc2ncc(C(=O)OCC)c(NCCN(C)C)c2c1`, the figure is -0.66% (inactive); as for `CCN(CC)CCCNC(=O)c1cc(-c2ccc(O)cc2)on1`, 25.9% (inactive); as for `COC(=O)c1ccccc1NC(=O)c1sc(Cl)nc1C`, 6.47% (inactive).
For `O=C1C=CC(=O)C(CNc2ccc(C(=O)OCc3ccccc3)cc2)=C1`, the inhibition is 19.7% (inactive).
With `Fc1ccc(-c2nnc(N3CCOCC3)c3ccccc23)cc1F`, the inhibition was 10.8% (inactive).
Under `COC(=O)C(Cc1ccccc1)NC(=O)CNS(=O)(=O)c1ccc(Br)cc1` (stereo not drawn) stands -0.24% (inactive); under `CC[N+](CC)(CC)CCOc1ccc(/C=C/c2ccccc2)cc1`, 9.54% (inactive); under `CCCCOc1cccc(C(=O)O)c1`, 4% (inactive).
As for `Cc1cc(OCCCCOc2ccc(S(N)(=O)=O)c(C)c2)ccc1S(N)(=O)=O`, the figure is 6.93% (inactive); as for `CCOc1ccc2c(c1)C(=O)c1cc(OCC(=O)O)ccc1-2`, 13.8% (inactive).
As for `O=C(c1ccc(Cl)c(S(=O)(=O)N2CCCCCC2)c1)N1CCCC(C(F)(F)F)C1` (stereo not drawn), the figure is 1.91% (inactive); as for `COc1cccc(C(=O)NC2CCCc3ccccc32)c1` (stereo not drawn), 11.4% (inactive).
As to `Oc1nc(Nc2ccc(F)cc2)sc1/C=C1\C=Nc2ccccc21`, the inhibition was 10.4% (inactive).
As for `O=c1[nH]c(=S)[nH]c(O)c1/C=C1\C=Nc2ccccc21`, the figure is -1.08% (inactive).
Consider `CSc1nsc2nc(=O)c(/C=C3\C=Nc4ccccc43)c(N)n12`, for which the inhibition is 1.86% (inactive).
As for `Cn1c(O)c(/C=C2\C=Nc3ccccc32)sc1=Nc1ccc(C(=O)O)cc1`, the figure is 7.27% (inactive); as for `CC(=O)c1ccc(-n2c(CCC(=O)O)ccc2-c2ccc(Br)cc2)cc1`, 11.4% (inactive); as for `CCCN(CC(=O)Nc1cccc(Br)c1)CC(=O)Nc1ccc(F)c(F)c1F`, 8.26% (inactive).
`CCc1ccccc1S(=O)(=O)Cc1ccc(C(=O)NCc2cccs2)o1`: the inhibition is 1.89% (inactive).
For `O=C(CN(CC1CCCO1)C(=O)Cn1nnc(-c2ccc(F)cc2)n1)NC1CCCCC1` (stereo not drawn), the inhibition is 3.03% (inactive).
